The values that follow come from ChEMBL document CHEMBL3988442, “University of Dundee, Small-Polar-MMV Screening Library” (2021).

Screen size: about 66,000 compounds; about 960 (1.5%) showed an effect of 50% or more. The entries come from a sample that favours strong results as a whole.

The experiment concerns Trypanosoma brucei. In words: Trypanosoma brucei 72 hour study. In kind it is functional, organism-based. Details: scale not given: in the data most compounds retested in dose-response had high values.

On to `CSc1nccc(N2C[C@@H](CN3CCCCC3)[C@@H](CO)C2)n1`, for which the “Percent Effect” value (30.3 µM, […]) was -9.185%.
On to `CN1CCN(Cc2cnc3n2CCN(Cc2cccnc2)CC3)CC1.O=C(O)C(F)(F)F.O=C(O)C(F)(F)F.O=C(O)C(F)(F)F`, for which the “Percent Effect” value (30.3 µM, […]) is reported as -39.08%.
As to `CC(C)(C)Nc1nc(-c2cccnc2)c(-c2ccnc(NCCO)n2)s1`, the “Percent Effect” value (30.3 µM, […]) is given as 94.16%.
Still for that read-out and setting: with `CCOCC1CN(C(=O)c2cnoc2C)Cc2cnn(C)c21.O=C(O)C(F)(F)F` (configuration not stated) the figure was -5.791%; with `CN(C)c1ncc(C(=O)N2C[C@H]3C[C@H](Oc4ccccc4)C[C@H]3C2)cn1`, 8.214%; with `FC1(F)CCN(Cc2cccnc2)CC12CCN(c1cnccn1)C2.O=C(O)C(F)(F)F.O=C(O)C(F)(F)F.O=C(O)C(F)(F)F` (configuration not stated), -8.346%.
The same measure, in the same setting: the result for `CCOC(=O)C1CCCCN1Cc1c[nH]nc1-c1ccc(F)cc1F` (configuration not stated) reads -2.201%; that for `Cc1ccc(-c2nc(CN3C[C@@H](C)NC[C@@H]3C)c(C)o2)s1`, 11.25%; that for `Nc1ncc(-c2ccc(Cl)cc2)c(C2CCCNC2)n1` (configuration not stated), 28.09%.
On to `CC(C)Oc1ncc(C(=O)N2CCC(N(C)C)CC2)cc1Cl`, for which the “Percent Effect” value (30.3 µM, […]) turned out to be 99.1%.
The same measure, in the same setting: with `COc1cc(C(=O)NC(C)c2cccs2)cc2c1OCCO2` (configuration not stated) the figure was 6.204%.
For `O=C(O)c1cc(-c2ccn(CC3CC3)n2)n2ccccc12`, under “30.3 µM, […]”, the “Percent Effect” value is -1.96%.
With `CS(=O)(=O)NCC1CCCN(C(=O)c2ccc(F)c(F)c2)C1` (configuration not stated), where the note is “30.3 µM, […]”, the “Percent Effect” value is listed as -25.29%.
Take `CCn1cc(S(=O)(=O)N2CCC(C)Sc3ccccc32)cn1` (configuration not stated): the “Percent Effect” value (30 µM, 30.03 µM) was -33.91%.
In the case of `CN(CCO)CC1COCCN1C(=O)C1CCCCC1.O=CO` (configuration not stated), the “Percent Effect” value (30 µM, 30.03 µM) is -4.713%.
The same measure, in the same setting: the result for `Cc1cc(C)c(-c2nc(-c3c(C)ncc4c3CCNC4)no2)o1` reads -0.4206%.
For `CN(Cc1cccnc1)C1CC2(CCN(c3ncccn3)CC2)C1.O=C(O)C(F)(F)F.O=C(O)C(F)(F)F`, the “Percent Effect” value (30.3 µM, […]) is reported as -50.17%.
For `N#Cc1ccc(N2CCCC3(CCN(c4cccnc4)CC3)C2)cc1.O=C(O)C(F)(F)F`, under “30.3 µM, […]”, the “Percent Effect” value is 65.08%.
On the same count and under the same terms, the result for `CCOc1ccccc1-c1cc(N)[nH]n1.Cl` reads -3.53%.
Consider `Cc1cc(C)n(CCCn2cncc2-c2ccc3c(c2)CC(C)N3C)n1.Cl` (configuration not stated), for which the “Percent Effect” value (30.3 µM, […]) is recorded as 83.42%.
For the compound `O=C(O)C(F)(F)F.O=C(c1ccnnc1)N1C[C@H](Oc2ccccn2)[C@H]2OCCC[C@H]21`, the “Percent Effect” value (30.3 µM, […]) is -55.97%.
Turning to `COC(=O)c1ccc(N2CCN(C(=O)c3cnc(C)cn3)C(C)C2)cc1` (configuration not stated), for the setting “30.3 µM, […]”, the “Percent Effect” value is 8.397%.
For the compound `CC(C)CCNc1nc(C(=O)NC2CC2)cs1`, for the setting “30 µM, 30.03 µM”, the “Percent Effect” value is listed as -29.09%.
Regarding `Cc1cc(C2CCCN(CCS(=O)(=O)c3ccccc3)C2)n[nH]1` (configuration not stated), the “Percent Effect” value was -11.09% (30.3 µM, […]) and -44.58% (10 mM, 10 mM as filed; unlikely as a test dose).
For `O=C(CN1CCCC(c2ccn[nH]2)C1)Nc1nc2c(s1)CCC2` (configuration not stated), the “Percent Effect” value (30.3 µM, […]) amounted to 99.68%.
On to `O=C(CN1CCCC(c2ccn[nH]2)C1)N1CCCc2ccccc21` (configuration not stated), for which the “Percent Effect” value (30 µM, 30.03 µM) is on record as -60.51%.
Regarding `O=C(CN1CCCC(c2ccn[nH]2)C1)Nc1nncs1` (configuration not stated), where the note is “30.3 µM, […]”, the “Percent Effect” value is 7.116%.
The same measure, in the same setting: the result for `Cc1cc(C2CCCN(CC(=O)Nc3nc4c(s3)CCC4)C2)n[nH]1` (configuration not stated) reads 99.45%.
`Cc1cc(C2CCCN(CC(=O)N3CCc4ccccc43)C2)n[nH]1` (configuration not stated): under “30 µM, 30.03 µM”, the “Percent Effect” value was -0.2301%.
Regarding `O=C(O)c1cccc(CN2CCCC(c3ccn[nH]3)C2)c1` (configuration not stated), the “Percent Effect” value (30.3 µM, […]) is -0.7278%.
With `Cc1cc(C2CCCN(CCCS(=O)(=O)c3ccccc3)C2)n[nH]1` (configuration not stated), for the setting “30 µM, 30.03 µM”, the “Percent Effect” value is -28.48%.
For the compound `Cc1cc(C2CCCN(CCNS(=O)(=O)c3ccccc3)C2)n[nH]1` (configuration not stated), the “Percent Effect” value reads like this: (30.3 µM, […]) 50.6%; (10 mM, 10 mM as filed; unlikely as a test dose) -10.85%.
Turning to `Cc1nnc(NC(=O)CN2CCCC(c3ccn[nH]3)C2)s1` (configuration not stated), the “Percent Effect” value (30.3 µM, […]) was -16.15%.
With `O=C(CN1CCCC(c2ccn[nH]2)C1)Nc1nc2c(s1)CCCC2` (configuration not stated), the “Percent Effect” value (30.3 µM, […]) turned out to be 99.87%.
In the case of `Cc1cc(C2CCCN(CC(=O)N3CCCc4ccccc43)C2)n[nH]1` (configuration not stated), the “Percent Effect” value (30 µM, 30.03 µM) stood at 1.182%.
Turning to `CC(C)N1CCC2(CCNCC2)C1=O.Cl`, the “Percent Effect” value (30.3 µM, […]) was -13.71%.
Same read-out and setting: with `Cc1cccc(CN2C(=O)CCC23CCN(c2ncc(F)cn2)CC3)n1.O=C(O)C(F)(F)F` the figure was 6.517%; with `O=C(Nc1cnccn1)[C@H]1CO[C@H]2CCN(c3ncc(F)cn3)C[C@H]2C1.O=C(O)C(F)(F)F`, -3.537%.
Same read-out and setting: the result for `Cc1cccc(CN2C(=O)CCC23CCN(c2ccccn2)CC3)n1.O=C(O)C(F)(F)F.O=C(O)C(F)(F)F` reads -36.28%.
With `COc1ccccc1C(=O)NCCC(=O)Nc1c(C)nn(C)c1C`, under “30 µM, 30.03 µM”, the “Percent Effect” value is given as -36.41%.
On the same count and under the same terms, the result for `CCC(C)C(=O)Nc1ccc2oc(=O)n(CCN(C)C)c2c1` (configuration not stated) reads -15.08%.
As for `Cc1cn2c(n1)C(CNCC1=Cc3cc(Cl)ccc3OC1)CCC2` (configuration not stated), the “Percent Effect” value (30.3 µM, […]) is recorded as 99.66%.
For the compound `Cc1cn2c(n1)C(CNCc1ccc(C)s1)CCC2` (configuration not stated), the “Percent Effect” value (30.3 µM, […]) was -3.779%.
`Cc1cn2c(n1)C(CNCC1=Cc3ccccc3OC1)CCC2` (configuration not stated): the “Percent Effect” value (30.3 µM, […]) is recorded as 49.61%.
With `O=C(Cc1cccc(F)c1)N1CCc2ncnc(NC3CCC3)c2CC1`, where the note is “30.3 µM, […]”, the “Percent Effect” value is reported as -72.72%.
For `CN(C)C(=O)N1CCC2(CC1)CCN(c1ncccn1)C2.O=C(O)C(F)(F)F`, the “Percent Effect” value (30.3 µM, […]) was -41.17%.
Same read-out and setting: the result for `Cc1ncsc1-c1nnc(C2CCN(Cc3ccc(Cl)cc3)CC2)o1` reads 0.5336%.
On the same count and under the same terms, with `Cc1ncsc1-c1nnc(C2CCN(Cc3ccc(F)cc3)CC2)o1` the figure was -21.24%; with `Cc1ccsc1-c1nnc(C2CCN(Cc3ccc(F)cc3)CC2)o1`, 56.66%.
As for `CN(C)C(=O)COCc1cncc2c1CCN(C1CCOCC1)C2.O=C(O)C(F)(F)F.O=C(O)C(F)(F)F`, for the setting “30.3 µM, […]”, the “Percent Effect” value was -55.36%.
